The text below walks through data of PubChem BioAssay (NCI).

This is part of a sample that, as a whole, favours compounds with a hit. Of some 83,000 tested, about 20% had one in any assay.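 48-hour exposure, single concentration, 96-well plates; percent growth endpoint where 0 means no net growth. Active: below 10.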 A number with no mark means an inactive call. Activity calls are given as the source filed them.

Test systems include SR leukemia; RPMI-8226 leukemia; OVCAR-8 ovarian; OVCAR-5 ovarian; OVCAR-4 ovarian; SK-OV-3 ovarian; IGROV1 ovarian; OVCAR-3 ovarian; HS 578T breast; NCI/ADR-RES ovarian.
What all share (assay): NCI-60 one-dose screen, 48 h (100 = growth as untreated, 0 = no growth, -100 = all killed)
Settings in all cases: 10 µM unless noted

As for `Cc1cc(NC(=O)c2cnc(N3CCN(CCOCCOCCOCCOCCC(=O)N[C@H](C(=O)N4C[C@H](O)C[C@H]4C(=O)N[C@@H](C)c4ccc(-c5scnc5C)cc4)C(C)(C)C)CC3)cn2)c2ncccc2c1`, the growth is 7.46% (active) in the assay on SR leukemia; -26.5% (active) with RPMI-8226 leukemia; 20.7% in the assay with OVCAR-8 ovarian; 80.4% with OVCAR-5 ovarian; 14.7% with OVCAR-4 ovarian; 63.9% in the assay with SK-OV-3 ovarian. Also, the growth in the assay with IGROV1 ovarian was -37.8% (active); in the assay with OVCAR-3 ovarian, -30.8% (active); in the assay on HS 578T breast it was 6.9% (active); in the assay on NCI/ADR-RES ovarian, 90.5%.
Take `CCCC1C(C(=O)OCC)=C(N)Oc2cc(O)ccc21` (stereo not given): the growth is 90.1% in the assay with SR leukemia; 98.5% in the assay with RPMI-8226 leukemia; 107% in the assay with OVCAR-8 ovarian; 108% in the assay on OVCAR-5 ovarian; 89.3% with OVCAR-4 ovarian; 88.3% in the assay with SK-OV-3 ovarian. Moreover, the growth in the assay with IGROV1 ovarian was 76.4%; in the assay with OVCAR-3 ovarian, 96.6%; with HS 578T breast, 101%; with NCI/ADR-RES ovarian it was 94.3%.
For the molecule `COc1ccc(-c2nc(SCCC(C)C)nc(N/N=C(/C)c3ccc(C)cc3)c2C#N)cc1`, the growth with SR leukemia was 91.2%; in the assay on RPMI-8226 leukemia, 88%; in the assay with OVCAR-8 ovarian it was 88.1%; in the assay on OVCAR-5 ovarian it was 85.4%; with OVCAR-4 ovarian, 103%; with SK-OV-3 ovarian, 95.7%. Also, the growth in the assay on IGROV1 ovarian is 84.7%; in the assay with OVCAR-3 ovarian it was 102%; in the assay with HS 578T breast, 85.1%; with NCI/ADR-RES ovarian it was 89.8%.
As to `Fc1ccc(-n2cc(COc3ncnc4sc5c(c34)CCCC5)nn2)cc1Cl`, the growth was 93.5% with SR leukemia; 96% with RPMI-8226 leukemia; 96.7% in the assay with OVCAR-8 ovarian; 96.6% in the assay on OVCAR-5 ovarian; 99.7% with OVCAR-4 ovarian; 103% in the assay with SK-OV-3 ovarian. Moreover, the growth is 91.9% in the assay with IGROV1 ovarian, 112% in the assay with OVCAR-3 ovarian, 104% in the assay with HS 578T breast and 95.1% in the assay on NCI/ADR-RES ovarian.
For `COc1cc2nc(Cc3ccc(C)cc3)[nH]c(=O)c2cc1OC`, the growth with SR leukemia was 100%; in the assay with RPMI-8226 leukemia, 88.2%; in the assay with OVCAR-8 ovarian, 104%; with OVCAR-5 ovarian, 102%; with OVCAR-4 ovarian, 108%; in the assay with SK-OV-3 ovarian it was 113%. Also, the growth in the assay with IGROV1 ovarian is 109%; with OVCAR-3 ovarian, 109%; with HS 578T breast, 100%; in the assay with NCI/ADR-RES ovarian it was 102%.
As to `CCN(CC)CCCCCCNc1cc(OC)cc2cccnc12`, the growth with SR leukemia was -51.2% (active); in the assay on RPMI-8226 leukemia, -8.8% (active); with OVCAR-8 ovarian, 20.7%; in the assay on OVCAR-5 ovarian it was 97.7%; in the assay with OVCAR-4 ovarian, 44.6%; in the assay with SK-OV-3 ovarian, 101%. The growth in the assay on IGROV1 ovarian is 88.8%; with OVCAR-3 ovarian, -44.2% (active); in the assay with HS 578T breast, 92.5%; with NCI/ADR-RES ovarian, 82.9%.
With `CCN1C(=O)N(CC)C2NC(SC)=NC21` (stereo not given), the growth with SR leukemia is 107%; in the assay with RPMI-8226 leukemia, 157%; in the assay with OVCAR-8 ovarian it was 104%; in the assay on OVCAR-5 ovarian, 88.9%; in the assay with OVCAR-4 ovarian, 103%; in the assay on SK-OV-3 ovarian it was 104%. Further, the growth was 102% in the assay with IGROV1 ovarian, 102% in the assay with OVCAR-3 ovarian, 94.1% with HS 578T breast and 99.7% in the assay on NCI/ADR-RES ovarian.
In the case of `COc1ccc(C2CC(c3cccc(Nc4ccncc4)c3)=NN2c2ccc(Cl)cc2)cc1` (stereo not given), the growth with SR leukemia is 1.94% (active); with RPMI-8226 leukemia, 0.0835% (active); in the assay with OVCAR-8 ovarian, -23.4% (active); in the assay on OVCAR-5 ovarian it was 74.1%; with OVCAR-4 ovarian, 37.7%; in the assay on SK-OV-3 ovarian it was 63.9%. The growth with IGROV1 ovarian is 23%; in the assay on OVCAR-3 ovarian, 39.6%; with HS 578T breast, 60.7%; in the assay with NCI/ADR-RES ovarian, 62.3%.
As to `CCCCCN1C=C/C(=C\C(=O)N(C)c2ccc(Br)cc2)c2ccccc21`, the growth in the assay with SR leukemia is 90.5%; in the assay with RPMI-8226 leukemia it was 89.1%; in the assay on OVCAR-8 ovarian it was 89.4%; in the assay with OVCAR-5 ovarian, 104%; with OVCAR-4 ovarian, 84.4%; with SK-OV-3 ovarian, 96.8%. The growth in the assay on IGROV1 ovarian is 96.3%; in the assay on OVCAR-3 ovarian, 98.8%; in the assay with HS 578T breast, 98.6%; in the assay with NCI/ADR-RES ovarian it was 100%.
On to `FC(F)(F)c1cccc(Nc2ccccc2)c1`, for which the growth in the assay with SR leukemia is 88.2%; with RPMI-8226 leukemia, 104%; in the assay with OVCAR-8 ovarian, 101%; in the assay with OVCAR-5 ovarian it was 95.4%; in the assay with OVCAR-4 ovarian it was 108%; in the assay on SK-OV-3 ovarian it was 119%. The growth in the assay on IGROV1 ovarian was 102%; with OVCAR-3 ovarian it was 118%; in the assay with HS 578T breast it was 105%; in the assay with NCI/ADR-RES ovarian it was 96.2%.
Take `Clc1ccc(N2N=C(c3cccc(Nc4ccncc4)c3)CC2c2ccc(Br)cc2)cc1` (stereo not given): the growth was 1.87% (active) with SR leukemia; -2.67% (active) in the assay on RPMI-8226 leukemia; -18.7% (active) with OVCAR-8 ovarian; 77.8% with OVCAR-5 ovarian; 0.0501% (active) in the assay with OVCAR-4 ovarian; 85.7% with SK-OV-3 ovarian. The growth in the assay on IGROV1 ovarian was 3.01% (active); in the assay on OVCAR-3 ovarian, 37.7%; in the assay with HS 578T breast, 60.5%; in the assay on NCI/ADR-RES ovarian, 39.6%.
As to `CN(C)C(=O)c1cc2cnc(Nc3ccc(-c4csc5c(=O)cc(N6CCOCC6)oc45)cc3)nc2n1C1CCCC1`, the growth in the assay with SR leukemia is 0.0235% (active); with RPMI-8226 leukemia it was -46.7% (active); with OVCAR-8 ovarian, 2.54% (active); with OVCAR-5 ovarian it was -9.43% (active); in the assay with OVCAR-4 ovarian, 12.4%; in the assay with SK-OV-3 ovarian, -28.3% (active). For the same molecule, the growth is -7.11% (active) with IGROV1 ovarian, 2.63% (active) in the assay on OVCAR-3 ovarian, -8.99% (active) in the assay with HS 578T breast and 0.628% (active) with NCI/ADR-RES ovarian.
On to `CC1CCN(C(=O)OCc2nc3nc(Cl)nc(N4CCOCC4)c3[nH]2)CC1`, for which the growth was -28.6% (active) with SR leukemia; -29.7% (active) in the assay on RPMI-8226 leukemia; -29% (active) in the assay with OVCAR-8 ovarian; -38.2% (active) with OVCAR-5 ovarian; -54.1% (active) in the assay with OVCAR-4 ovarian; 62.8% in the assay with SK-OV-3 ovarian. Besides, the growth in the assay on IGROV1 ovarian is -68% (active); in the assay with OVCAR-3 ovarian, -92.8% (active); in the assay on HS 578T breast it was -13.5% (active); with NCI/ADR-RES ovarian, -18.6% (active).
